High-throughput results (PubChem BioAssay)
Hits are enriched below; roughly 2.5% of the tested compounds scored in any of these assays.
PAX8 inh HTS – PAX8 transcriptional activity inhibition. inhibition, % at 12.6 µM. actives 1.2% (n = 360,000). RMG-I TPO-luciferase reporter, SteadyGlo, 24 h;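 active = mean replicate inhibition at least 60% with every replicate also reaching 60%; inconclusive = only one of the two criteria is met; inactive = mean below 60% and not all replicates reaching 60%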;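 also: luciferase light reporting Pax8 driven TPO promoter activity; plate controls were median of neutral control wells for no effect and mitoxantrone controls for full effect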
F508del corr – correctors of CFTR F508del function in bronchial epithelial cells | actives 0.36% (n = 350,000) | activity (quench increase), % at 7.58 µM | CFBE cells, YFP halide quenching; stimulated with forskolin plus potentiator P3; % fluorescence drop versus neutral controls;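 active = mean added fluorescence quench of at least 8% versus neutral control, with both replicates also reaching 8%; inconclusive = only one of the mean or replicate conditions met; inactive = mean below 8% and not both replicates reaching 8%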;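 also: cells transiently co-express mutant CFTR-F508del with the halide-sensitive YFP; corrector assay measuring rescue of mutant channel to the surface after 24 h compound exposure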
FXN GAA850 act – frataxin GAA850 promoter activation; actives 0.56% (n = 360,000); HEK293 lucGAA850 FXN promoter luciferase reporter, 24 h; percent of 10 µM SAHA response; activation, % at 6 µM; AID 540364;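 active = activation above the average of all compounds screened plus 3 SD, cutoff fixed separately per campaign, cut at about 7.5% in these data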;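 also: 0% = DMSO wells and 100% = 10 µM SAHA wells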
Env fusion inh – HIV envelope-mediated fusion inhibition; HeLa-JRFL Env/CEM21 cell fusion, luciferase; inhibition, % at 12.3 µM; actives 1.1% (n = 360,000); AID 651610;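 active = mean replicate inhibition score of at least 50 and every replicate individually at or above 50; inconclusive = only one of the two criteria met; inactive = mean below 50 and not all replicates reaching 50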;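 also: 0% = plate neutral controls and 100% = maraviroc near 300 nM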
EWS-Fli inh – EWS/Fli transcriptional activity inhibition | actives 0.67% (n = 350,000) | inhibition, % at 12.6 µM | AID 651661 | A673 NR0B1-luciferase reporter, viability-normalised;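 active = mean inhibition of at least 50% after viability correction, with every replicate also passing that limit; inconclusive = mean reaches 50% but only one of two replicates passes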;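 also: firefly luciferase signal divided by Alamar Blue viability fluorescence both relative to DMSO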
* = called active by the depositor; ? = inconclusive; . = no result shown; [ ] = dose if it differs, or a comment.

SMILES | PAX8 inh HTS | F508del corr | FXN GAA850 act | Env fusion inh | EWS-Fli inh
COC(=O)COc1ccc(/C=N/NC(=O)CN(c2ccccc2OC)S(=O)(=O)c2ccccc2)cc1 | 69* | -4 | 2 | -29 | 34
CC(=O)N(C)C[C@H]1Oc2cc(C#CC(C)(C)O)ccc2S(=O)(=O)N([C@@H](C)CO)C[C@@H]1C | . | 1 | . | 4[16.7 µM] | -7
C(=N\Nc1ncnc2sc3c(c12)CCC3)/c1cccs1 | . | . | 13* | 32 | .
CCCN(C)C[C@H]1OCCCC[C@H](C)Oc2ccc(NS(=O)(=O)c3ccccc3)cc2C(=O)N([C@H](C)CO)C[C@H]1C | 15 | -2 | . | -9[16.7 µM] | -8
C[C@H](CO)N1C[C@H](C)[C@@H](CN(C)S(=O)(=O)c2ccc(Cl)cc2)OCCCC[C@H](C)Oc2ccc(NC(=O)Nc3ccc(F)cc3)cc2C1=O | 46 | -2 | . | -18[16.7 µM] | 23
Cc1ccc(-c2cnc3c(c2)C(=O)N([C@H](C)CO)C[C@@H](C)[C@@H](CN(C)C(=O)c2ccccc2)O3)cc1 | -6 | -1 | . | -26[16.7 µM] | -20
CCCNC(=O)N1CC2(CN(C(=O)Nc3cccc(F)c3)C2)c2c(n(C)c3cc(OC)ccc23)[C@@H]1CO | . | 0 | . | . | 6
Cc1ccc(S(=O)(=O)N(C)C[C@H]2OCCCC[C@H](C)Oc3ccc(NS(=O)(=O)c4ccc(Cl)cc4)cc3C(=O)N([C@H](C)CO)C[C@H]2C)cc1 | 31 | 2 | . | 4[16.7 µM] | -3
O=C(Nc1cccc(C(F)(F)F)c1)c1ccc(Cn2cc(Br)cn2)o1 | . | . | -3 | 79* | .
CCCCCCCCN1C(=O)[C@H](CC(=O)NCCCC)C[C@@]2(C(=O)OCC)CCCC=C12 | 16 | -2 | . | 97* | 15
O=C(/C=C/Nc1ccc(F)cc1F)c1ccco1 | -36 | -1 | 2 | -159 | 65*
CCCCCOc1ccc(Br)cc1/C(C)=N/NC1=NCCN1 | 81* | . | -1 | -48 | .
Nn1cnnc1N/N=C\c1ccc(-c2ccccc2[N+](=O)[O-])o1 | 92* | . | -4 | 18 | -8
CCCNC(=O)c1nnsc1S(=O)c1ccc(Cl)cc1 (centres undefined) | 79* | . | -14 | 3 | 41
Cc1cccc(Nc2nc(N)c([N+](=O)[O-])c(NCc3ccco3)n2)c1 | 48 | 3 | 6 | . | -9
COc1ccc2c3c(n(C)c2c1)[C@H](CO)N(CC1CC1)CC31CN(C(=O)Nc2c(C)noc2C)C1 | . | 2 | . | . | 13
O=C(NCC[C@H]1CC[C@@H](NC(=O)c2cnccn2)[C@@H](CO)O1)Nc1ccc(F)cc1 | 3 | 1 | . | 3[16.7 µM] | 1
CN(C)CCCN(C(=O)COc1ccc(Cl)cc1)c1nc2cc3c(cc2s1)OCCO3 | -54 | 1 | 1 | . | -24
CC(C)(C)c1ccc(C(=O)Nc2ccc(CC(=O)O)cc2)o1 | . | . | -18 | 85* | .
C[C@@H]1CCCCO[C@@H](CN(C)Cc2ccc(C(F)(F)F)cc2)[C@H](C)CN([C@H](C)CO)C(=O)c2cc(NS(=O)(=O)c3ccc(Cl)cc3)ccc2O1 | 103* | -1 | . | 61*[16.7 µM] | 26
CC12CCC(CC1O)C2C(=O)O (centres undefined) | 4 | 8.2* | 0 | -20 | -4
O=c1[nH]c2cc([N+](=O)[O-])ccc2c2ccccc12 | -4 | 1 | 4 | -16 | -32
Cc1cc(N/N=C/c2cccc(Br)c2)nc2ccccc12 | -73 | . | 6 | -76 | .
COc1ccc(C2c3c(oc4ccccc4c3=O)C(=O)N2Cc2ccncc2)cc1OC (centres undefined) | -3 | . | . | -21 | .
O=C(COC(=O)c1c2c(nc3ccccc13)/C(=C\c1cccs1)CCC2)Nc1ccccc1 | 86* | -1 | -1 | . | -16
